Consider three compounds from ChEMBL document CHEMBL2218924, “A broad activity screen in support of a chemogenomic map for kinase signalling research and drug discovery” (Biochem J, 2013).

Each structure is given as a SMILES string.

Test [1] addresses Death-associated protein kinase 1 (Homo sapiens) (UniProt P53355). The note with it: at 10 µM.
The target of test [2] is Death-associated protein kinase 2 (Homo sapiens) (UniProt Q9UIK4). The note with it: at 1 µM.
For test [3] the target is unchanged. The note with it: at 10 µM.
Test [4] has as its target T1, Serine/threonine-protein kinase DCLK2 (Homo sapiens) (UniProt Q8N568).
T1 sequence (whole entry): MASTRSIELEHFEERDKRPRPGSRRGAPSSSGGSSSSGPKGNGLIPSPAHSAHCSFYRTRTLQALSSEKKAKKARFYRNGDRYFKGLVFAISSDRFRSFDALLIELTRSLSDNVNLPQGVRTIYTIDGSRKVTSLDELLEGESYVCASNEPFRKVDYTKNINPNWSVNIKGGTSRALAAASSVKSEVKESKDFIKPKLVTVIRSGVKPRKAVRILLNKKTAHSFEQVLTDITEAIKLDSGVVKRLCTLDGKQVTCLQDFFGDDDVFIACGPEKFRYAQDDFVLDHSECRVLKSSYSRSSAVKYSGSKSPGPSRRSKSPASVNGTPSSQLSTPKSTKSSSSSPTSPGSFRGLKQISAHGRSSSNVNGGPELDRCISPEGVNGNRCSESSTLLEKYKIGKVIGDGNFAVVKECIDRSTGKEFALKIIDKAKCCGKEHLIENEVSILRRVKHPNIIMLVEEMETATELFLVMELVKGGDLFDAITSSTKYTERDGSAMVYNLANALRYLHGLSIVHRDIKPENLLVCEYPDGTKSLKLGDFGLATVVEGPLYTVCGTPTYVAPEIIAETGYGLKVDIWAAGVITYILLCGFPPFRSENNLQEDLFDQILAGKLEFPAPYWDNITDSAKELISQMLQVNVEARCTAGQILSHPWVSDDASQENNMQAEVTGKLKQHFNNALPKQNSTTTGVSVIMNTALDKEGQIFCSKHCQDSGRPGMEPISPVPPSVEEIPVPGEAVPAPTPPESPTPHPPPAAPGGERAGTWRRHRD
The note with it: at 1 µM.

Test [5] concerns the target T1, Serine/threonine-protein kinase DCLK2 (Homo sapiens). The following applies: at 10 µM.
The target in test [6] is T2, Discoidin domain-containing receptor 2 (Homo sapiens) (UniProt Q16832).
T2 sequence (whole entry): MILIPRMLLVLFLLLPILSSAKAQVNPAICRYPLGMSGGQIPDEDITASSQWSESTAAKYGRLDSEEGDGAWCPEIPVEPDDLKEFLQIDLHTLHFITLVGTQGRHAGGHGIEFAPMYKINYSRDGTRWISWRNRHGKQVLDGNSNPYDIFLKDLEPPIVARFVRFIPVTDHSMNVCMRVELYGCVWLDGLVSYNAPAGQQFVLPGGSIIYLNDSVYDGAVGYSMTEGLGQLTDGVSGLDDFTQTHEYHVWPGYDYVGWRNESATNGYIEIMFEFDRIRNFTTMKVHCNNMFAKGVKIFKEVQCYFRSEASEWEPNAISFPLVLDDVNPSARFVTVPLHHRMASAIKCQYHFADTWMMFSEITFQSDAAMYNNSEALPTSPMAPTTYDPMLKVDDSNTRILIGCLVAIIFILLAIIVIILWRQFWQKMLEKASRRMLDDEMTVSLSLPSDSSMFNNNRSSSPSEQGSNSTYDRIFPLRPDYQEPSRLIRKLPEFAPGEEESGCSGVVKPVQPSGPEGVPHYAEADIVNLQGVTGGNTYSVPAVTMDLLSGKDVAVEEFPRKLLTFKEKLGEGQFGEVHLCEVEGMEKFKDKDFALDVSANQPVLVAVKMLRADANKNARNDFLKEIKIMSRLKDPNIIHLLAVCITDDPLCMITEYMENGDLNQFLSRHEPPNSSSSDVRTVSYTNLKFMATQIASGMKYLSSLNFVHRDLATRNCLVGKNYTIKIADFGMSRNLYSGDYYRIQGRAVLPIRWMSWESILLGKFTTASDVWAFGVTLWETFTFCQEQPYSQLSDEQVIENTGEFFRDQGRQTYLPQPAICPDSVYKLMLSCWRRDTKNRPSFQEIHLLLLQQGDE
The following applies: at 1 µM.

In test [7] the target is T2, Discoidin domain-containing receptor 2 (Homo sapiens). The note with it: at 10 µM.
Test [8] has as its target T3, Myotonin-protein kinase (Homo sapiens) (UniProt Q09013).
T3 sequence (whole entry): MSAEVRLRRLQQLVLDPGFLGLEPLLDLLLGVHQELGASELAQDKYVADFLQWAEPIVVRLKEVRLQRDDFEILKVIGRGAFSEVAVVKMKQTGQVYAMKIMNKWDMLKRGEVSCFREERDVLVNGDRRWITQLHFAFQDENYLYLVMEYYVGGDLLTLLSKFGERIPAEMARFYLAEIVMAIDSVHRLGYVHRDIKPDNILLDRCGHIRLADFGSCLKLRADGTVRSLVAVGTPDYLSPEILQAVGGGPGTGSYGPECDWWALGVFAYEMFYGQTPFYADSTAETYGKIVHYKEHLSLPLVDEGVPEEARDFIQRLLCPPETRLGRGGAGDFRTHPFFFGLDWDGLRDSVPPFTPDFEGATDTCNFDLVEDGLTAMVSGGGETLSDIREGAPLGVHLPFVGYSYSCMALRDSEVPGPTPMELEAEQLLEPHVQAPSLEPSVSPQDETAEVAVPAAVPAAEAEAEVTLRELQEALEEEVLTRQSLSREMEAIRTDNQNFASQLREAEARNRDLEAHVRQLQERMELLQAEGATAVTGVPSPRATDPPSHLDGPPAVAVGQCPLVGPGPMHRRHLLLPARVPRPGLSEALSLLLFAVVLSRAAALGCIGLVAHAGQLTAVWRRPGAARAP
The note with it: at 10 µM.

Test [9] has as its target T4, Serine/threonine-protein kinase 17A (Homo sapiens) (UniProt Q9UEE5).
T4 sequence (whole entry): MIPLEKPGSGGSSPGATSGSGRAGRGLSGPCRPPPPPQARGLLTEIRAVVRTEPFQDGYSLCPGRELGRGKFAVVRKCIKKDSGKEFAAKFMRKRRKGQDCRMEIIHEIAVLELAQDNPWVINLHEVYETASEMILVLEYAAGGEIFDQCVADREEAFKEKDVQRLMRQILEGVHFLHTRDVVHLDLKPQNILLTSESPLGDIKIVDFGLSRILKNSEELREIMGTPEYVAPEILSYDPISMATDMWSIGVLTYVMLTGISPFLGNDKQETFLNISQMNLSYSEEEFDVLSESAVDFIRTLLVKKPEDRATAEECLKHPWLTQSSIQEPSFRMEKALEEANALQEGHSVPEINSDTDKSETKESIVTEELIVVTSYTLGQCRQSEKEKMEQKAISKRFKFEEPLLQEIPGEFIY
The note with it: at 1 µM.

The target in test [10] is T4, Serine/threonine-protein kinase 17A (Homo sapiens). The note with it: at 10 µM.
For test [11], the target named is T5, Ephrin type-A receptor 3 (Homo sapiens) (UniProt P29320).
T5 sequence (whole entry): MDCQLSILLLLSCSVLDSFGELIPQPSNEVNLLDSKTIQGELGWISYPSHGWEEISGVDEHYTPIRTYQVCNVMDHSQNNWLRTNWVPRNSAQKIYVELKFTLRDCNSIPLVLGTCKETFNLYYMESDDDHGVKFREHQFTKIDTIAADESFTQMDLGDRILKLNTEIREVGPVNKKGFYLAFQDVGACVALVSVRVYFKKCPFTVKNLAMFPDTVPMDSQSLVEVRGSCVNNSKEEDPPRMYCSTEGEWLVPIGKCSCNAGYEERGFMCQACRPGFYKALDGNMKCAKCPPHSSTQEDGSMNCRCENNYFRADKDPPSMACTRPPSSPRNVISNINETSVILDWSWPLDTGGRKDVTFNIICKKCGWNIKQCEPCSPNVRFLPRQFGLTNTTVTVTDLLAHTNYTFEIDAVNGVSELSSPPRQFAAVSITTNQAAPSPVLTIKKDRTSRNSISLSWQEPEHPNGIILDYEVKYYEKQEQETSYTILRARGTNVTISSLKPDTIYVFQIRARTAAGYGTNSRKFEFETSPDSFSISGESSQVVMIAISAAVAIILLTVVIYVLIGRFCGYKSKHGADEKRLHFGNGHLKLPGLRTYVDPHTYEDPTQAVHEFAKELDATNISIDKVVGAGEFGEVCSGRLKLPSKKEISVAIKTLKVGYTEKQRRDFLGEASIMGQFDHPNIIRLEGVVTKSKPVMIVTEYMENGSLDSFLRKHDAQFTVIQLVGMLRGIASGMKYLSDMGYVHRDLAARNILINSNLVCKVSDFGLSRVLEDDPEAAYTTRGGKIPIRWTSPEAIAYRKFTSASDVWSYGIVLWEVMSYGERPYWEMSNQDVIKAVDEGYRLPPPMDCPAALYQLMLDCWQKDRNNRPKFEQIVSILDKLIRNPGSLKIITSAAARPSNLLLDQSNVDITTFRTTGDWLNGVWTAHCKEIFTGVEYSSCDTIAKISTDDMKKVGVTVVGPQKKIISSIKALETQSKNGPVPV
The following applies: at 1 µM.

The target in test [12] is T6, Ephrin type-A receptor 1 (Homo sapiens) (UniProt P21709).
T6 sequence (whole entry): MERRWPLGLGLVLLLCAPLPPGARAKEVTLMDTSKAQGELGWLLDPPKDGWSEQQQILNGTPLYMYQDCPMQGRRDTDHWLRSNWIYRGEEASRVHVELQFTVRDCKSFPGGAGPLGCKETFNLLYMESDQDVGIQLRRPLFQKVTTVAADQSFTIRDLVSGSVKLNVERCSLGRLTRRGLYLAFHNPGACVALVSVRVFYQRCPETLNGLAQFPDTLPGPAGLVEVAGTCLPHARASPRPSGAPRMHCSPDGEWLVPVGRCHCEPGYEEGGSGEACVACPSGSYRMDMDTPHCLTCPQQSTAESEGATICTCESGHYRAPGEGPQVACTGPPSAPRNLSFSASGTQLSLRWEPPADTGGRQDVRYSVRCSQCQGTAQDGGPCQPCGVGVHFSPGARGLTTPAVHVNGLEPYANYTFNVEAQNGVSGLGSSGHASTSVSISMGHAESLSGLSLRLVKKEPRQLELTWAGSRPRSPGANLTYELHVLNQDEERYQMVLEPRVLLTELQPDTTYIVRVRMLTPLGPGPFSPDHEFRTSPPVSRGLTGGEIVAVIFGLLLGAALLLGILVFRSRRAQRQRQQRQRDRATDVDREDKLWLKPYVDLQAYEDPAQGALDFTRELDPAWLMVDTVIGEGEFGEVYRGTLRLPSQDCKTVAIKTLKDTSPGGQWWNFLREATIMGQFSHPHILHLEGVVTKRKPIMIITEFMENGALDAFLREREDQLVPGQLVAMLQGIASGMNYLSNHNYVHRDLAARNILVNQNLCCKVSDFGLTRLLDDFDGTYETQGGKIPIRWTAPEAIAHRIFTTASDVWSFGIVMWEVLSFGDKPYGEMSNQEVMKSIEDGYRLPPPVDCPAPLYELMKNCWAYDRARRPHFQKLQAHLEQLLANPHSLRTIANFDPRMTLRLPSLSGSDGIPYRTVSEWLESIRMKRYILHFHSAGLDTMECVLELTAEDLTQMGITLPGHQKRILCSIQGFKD
The following applies: at 1 µM.

Test [13] concerns the target T6, Ephrin type-A receptor 1 (Homo sapiens). The following applies: at 10 µM.
The target in test [14] is T3, Myotonin-protein kinase (Homo sapiens). The following applies: at 1 µM.
The target in test [15] is T7, Dual specificity tyrosine-phosphorylation-regulated kinase 2 (Homo sapiens) (UniProt Q92630).
T7 sequence (whole entry): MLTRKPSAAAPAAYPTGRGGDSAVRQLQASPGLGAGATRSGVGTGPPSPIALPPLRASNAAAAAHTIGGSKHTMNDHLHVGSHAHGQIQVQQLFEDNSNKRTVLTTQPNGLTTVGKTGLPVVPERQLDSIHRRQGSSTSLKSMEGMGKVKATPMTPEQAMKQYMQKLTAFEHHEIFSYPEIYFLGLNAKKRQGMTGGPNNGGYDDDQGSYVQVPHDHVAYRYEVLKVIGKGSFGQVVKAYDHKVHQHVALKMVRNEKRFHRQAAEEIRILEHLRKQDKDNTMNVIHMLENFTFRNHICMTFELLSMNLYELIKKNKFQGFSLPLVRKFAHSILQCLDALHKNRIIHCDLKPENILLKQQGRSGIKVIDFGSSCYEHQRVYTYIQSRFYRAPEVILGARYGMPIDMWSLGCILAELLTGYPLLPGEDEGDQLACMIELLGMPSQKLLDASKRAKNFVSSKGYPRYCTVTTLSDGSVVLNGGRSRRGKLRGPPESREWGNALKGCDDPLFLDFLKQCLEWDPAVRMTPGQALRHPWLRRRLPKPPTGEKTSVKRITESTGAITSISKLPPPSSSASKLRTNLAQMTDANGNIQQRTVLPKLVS
The note with it: at 1 µM.

Test [16] deals with T7, Dual specificity tyrosine-phosphorylation-regulated kinase 2 (Homo sapiens). The following applies: at 10 µM.

Death-associated protein kinase 2 (Homo sapiens), sequence (Q9UIK4 whole entry, looked up): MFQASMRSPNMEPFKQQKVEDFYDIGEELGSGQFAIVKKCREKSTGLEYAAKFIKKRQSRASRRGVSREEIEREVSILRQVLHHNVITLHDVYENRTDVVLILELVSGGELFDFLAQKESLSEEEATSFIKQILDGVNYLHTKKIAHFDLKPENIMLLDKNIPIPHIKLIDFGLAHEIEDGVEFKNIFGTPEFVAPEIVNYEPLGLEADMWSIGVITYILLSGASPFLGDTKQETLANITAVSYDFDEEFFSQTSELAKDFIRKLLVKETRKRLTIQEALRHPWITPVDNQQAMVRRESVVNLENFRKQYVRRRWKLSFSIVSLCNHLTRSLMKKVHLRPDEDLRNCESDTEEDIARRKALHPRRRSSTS
Death-associated protein kinase 1 (Homo sapiens), sequence (P53355 whole entry, looked up): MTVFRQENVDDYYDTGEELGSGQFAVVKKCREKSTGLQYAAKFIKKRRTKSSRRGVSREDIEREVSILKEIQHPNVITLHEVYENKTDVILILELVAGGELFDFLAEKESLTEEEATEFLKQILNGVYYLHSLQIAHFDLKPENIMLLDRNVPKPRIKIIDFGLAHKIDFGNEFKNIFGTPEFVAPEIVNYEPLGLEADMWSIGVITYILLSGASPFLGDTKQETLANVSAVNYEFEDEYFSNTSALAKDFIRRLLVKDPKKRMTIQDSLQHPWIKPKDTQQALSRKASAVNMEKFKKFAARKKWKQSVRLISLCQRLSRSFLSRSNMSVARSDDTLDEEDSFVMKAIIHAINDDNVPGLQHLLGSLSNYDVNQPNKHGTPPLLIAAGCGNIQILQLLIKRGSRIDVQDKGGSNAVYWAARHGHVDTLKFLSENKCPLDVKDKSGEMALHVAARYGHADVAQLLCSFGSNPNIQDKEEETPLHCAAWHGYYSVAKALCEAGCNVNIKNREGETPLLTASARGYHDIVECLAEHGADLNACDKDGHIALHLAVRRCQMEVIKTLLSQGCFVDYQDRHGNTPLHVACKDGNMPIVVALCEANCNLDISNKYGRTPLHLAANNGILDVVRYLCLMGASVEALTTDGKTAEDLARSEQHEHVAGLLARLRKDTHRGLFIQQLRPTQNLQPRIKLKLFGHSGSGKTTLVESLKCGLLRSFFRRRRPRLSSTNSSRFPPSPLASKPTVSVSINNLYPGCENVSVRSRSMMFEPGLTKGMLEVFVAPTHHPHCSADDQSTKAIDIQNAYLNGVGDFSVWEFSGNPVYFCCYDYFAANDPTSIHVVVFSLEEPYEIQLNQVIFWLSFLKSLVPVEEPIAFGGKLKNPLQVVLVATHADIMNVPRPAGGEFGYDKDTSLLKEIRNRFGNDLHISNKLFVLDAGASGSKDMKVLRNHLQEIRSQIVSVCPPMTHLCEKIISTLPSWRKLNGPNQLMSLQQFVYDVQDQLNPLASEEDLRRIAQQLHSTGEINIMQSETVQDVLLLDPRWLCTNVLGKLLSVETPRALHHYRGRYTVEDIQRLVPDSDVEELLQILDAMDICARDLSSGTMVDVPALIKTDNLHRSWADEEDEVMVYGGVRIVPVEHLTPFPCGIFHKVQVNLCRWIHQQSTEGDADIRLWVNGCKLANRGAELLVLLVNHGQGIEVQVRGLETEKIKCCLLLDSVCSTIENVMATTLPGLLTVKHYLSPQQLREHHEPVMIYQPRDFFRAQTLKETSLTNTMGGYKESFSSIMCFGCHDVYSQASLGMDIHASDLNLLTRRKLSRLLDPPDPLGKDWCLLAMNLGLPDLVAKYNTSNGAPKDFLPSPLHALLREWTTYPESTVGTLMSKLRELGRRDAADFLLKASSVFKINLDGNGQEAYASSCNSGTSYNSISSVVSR

One may read the residual activity as the signal under treatment as a percentage of the control signal. As to `O=C1NC(=O)C(c2cn(CCCO)c3ncccc23)=C1c1cnccn1`, the residual activity came out at 83% in test [1]; 65% in test [2]; 59% in [3]; 95% in test [4]; 78% in test [5]; 93% in test [6]. The residual activity in [7] was 96%; in [8], 82%; in test [9], 89%; in test [10] it was 67%; in test [11], 97%.
`CC(C)N(CCC(=O)c1ccc2ccccc2c1)Cc1ccccc1`: the residual activity was determined as 76% in test [1]; 80% in test [4]; 80% in test [5]; 131% in [8]; 75% in [12]; 85% in test [13].
`Cn1c2ccccc2c2c3c(c4c5ccccc5n(CCC#N)c4c21)CNC3=O`: the residual activity is 73% in test [1]; 93% in test [2]; 105% in test [3]; 56% in test [4]; 60% in test [5]; 121% in [14]. Also, the residual activity amounted to 114% in test [8]; 36% in test [9]; 36% in [10]; 76% in [15]; 66% in test [16].
